Assay outcomes: PubChem BioAssay, National Center for Advancing Translational Sciences (NCATS)
MARV entry inh: qHTS for inhibitors of binding or entry into cells for Marburg Virus; Marburg virus pseudotyped entry inhibition, cell reporter; Potency, µM (titrated, usually from 37.8 µM), most hits filed as inhibitors; 1.8% of 300,000 active; calls by dose curve; tested in HEK293 cells
Pf growth 48h: Primary qHTS for delayed death inhibitors of the malarial parasite plastid, 48 hour incubation. 5.9% of 310,000 active. Potency, µM (top dose mostly 28.7 µM), usual class: inhibitors. P. falciparum luciferase growth in erythrocytes, 48 h
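Growth was read as firefly luciferase luminescence after a 48 h, 37 C, 5% CO2 exposure of compounds to reporter-bearing P. falciparum cultures (0.1% parasitemia, 2% hematocrit final) in Albumax-supplemented RPMI 1640.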
Pf growth 96h: Primary qHTS for delayed death inhibitors of the malarial parasite plastid, 96 hour incubation; P. falciparum luciferase reporter growth, 96 h; Potency, µM (titrated, usually from 28.7 µM), usual class: inhibitors; 6.9% of 320,000 active; AID 504834, 2011
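P. falciparum expressing integrated firefly luciferase, in erythrocytes at 2% hematocrit, 0.05% parasitemia, incubated with compounds 96 h at 37 C, 5% CO2. Growth inhibition read as loss of luminescence; two-generation exposure targets delayed-death apicoplast inhibitors.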
LASV entry inh: qHTS for Inhibitors of binding or entry into cells for Lassa Virus; Lassa virus pseudotype entry inhibition, cell reporter; Potency, µM (series often up to 37.9 µM), hits mostly inhibitors; 1.2% of 300,000 active; calls by dose curve; tested in HEK293 cells; further: nearly all actives have a fitted effect of over 50% in size
CHX counter: Cycloheximide Counterscreen for Small Molecule Inhibitors of Shiga Toxin; cell reporter, cycloheximide protein synthesis inhibition counterscreen; max response, %; 12% of 300,000 active; AID 2314, 2010; in the data active means max response mostly above about 13%, no sharp cut-off; inactive means mostly below about 14%; further: read at 38.3 µM for the half of the compounds with a filed dose
Shiga toxin inh: A qHTS for Small Molecule Inhibitors of Shiga Toxin; inhibition, % at 38.7 µM; 9.2% of 290,000 active; Vero cells, Shiga toxin protein synthesis inhibition reporter; in the data active means inhibition mostly above about 28%, no sharp cut-off; inactive means mostly below about 43%
Large screens that a line does not name were inactive; ! = a repeat was not active. In the library only some 19% were active in any assay of this set; here they are far more common. Unless noted, the call rests on the fitted dose curve; in most records, active means well fitted inhibition curve with a large enough effect; inconclusive means small, poorly fitted or top-dose-only effect, or another doubt; inactive means no such curve, though single readings can be large or run the other way.

O=C(c1ccccc1)N1CCN(CC(O)COc2cccc3ccccc23)CC1 (stereo unspecified)	Pf growth 48h inconclusive (no result: MARV entry inh, LASV entry inh, Shiga toxin inh)
Cc1cc2cc(CN(CCN(C)C)C(=S)NCc3ccco3)c(=O)[nH]c2cc1C	MARV entry inh inconclusive, Pf growth 48h inconclusive, Pf growth 96h inconclusive
COc1cc(/C=C2/NC(=O)NC2=O)cc(Br)c1OCc1ccccc1	Pf growth 48h inconclusive
CCOC(=O)c1cc2c(=O)n3ccccc3nc2n(Cc2ccco2)c1=NC(=O)c1ccc(C)c(C)c1	none (no result: Pf growth 48h, Pf growth 96h, CHX counter, Shiga toxin inh)
O=C(Nc1nnc(S(=O)(=O)N2CCCCCC2)s1)c1ccccc1F	CHX counter 11.3 (no result: MARV entry inh)
COc1ccc(Cn2c(SCC(=O)NCc3ccccc3)nc3ccccc32)cc1	none (no result: MARV entry inh, Pf growth 48h, Pf growth 96h, CHX counter, Shiga toxin inh)
CC(C)c1nc(SCC(=O)N2CC(=O)Nc3ccccc32)c2ccccc2n1	MARV entry inh inconclusive, LASV entry inh inconclusive
O=C(O)COc1ccc(/C=N/NC(=O)c2ccccc2Br)cc1	none
COC(=O)NNC(=O)COc1ccccc1C	MARV entry inh inconclusive
CC1CCN(C(=O)COC(=O)[C@H](C)NS(=O)(=O)/C=C/c2ccccc2)CC1	none (no result: Pf growth 96h)
COc1ccc2nc(C)cc(NCc3cccc(C(F)(F)F)c3)c2c1	MARV entry inh inconclusive, Pf growth 48h 0.93µM, Pf growth 96h inconclusive, LASV entry inh inconclusive
COC(=O)NC(c1ccccc1)C(C(=O)OC)C(=O)OC (stereo unspecified)	none (no result: Pf growth 48h, Pf growth 96h, LASV entry inh, CHX counter, Shiga toxin inh)
CCOC(=O)c1ccccc1NC(=O)CSc1ccc(-c2sc(C)nc2C)nn1	none (no result: MARV entry inh, Pf growth 48h, Pf growth 96h, CHX counter, Shiga toxin inh)
COc1ccc(-n2c(C)nn(CCOc3ccccc3)c2=O)cc1	CHX counter 28, Shiga toxin inh 58
COC(=O)C(C)Sc1nnc(Cc2cc(=O)[nH]c(=O)[nH]2)n1-c1ccc(OC)cc1 (stereo unspecified)	Pf growth 96h 0.83µM (no result: MARV entry inh, Pf growth 48h, LASV entry inh)
COc1ccc(C2/C=C\CN(S(=O)(=O)c3ccc4ccccc4c3)CC(=O)N2Cc2ccc(F)cc2)cc1 (stereo unspecified)	Pf growth 48h 13µM, Pf growth 96h inconclusive (no result: MARV entry inh, LASV entry inh)
O=C1CCC(=O)N1c1nc2nc(-c3ccccc3)cc(-c3ccccc3)n2n1	none
O=C(NC12CC3CC(CC(C3)C1)C2)c1cccnc1Cl	Pf growth 96h 12µM (no result: MARV entry inh, LASV entry inh)
COc1ccc(C(C#N)N2N=C(C)CC2c2ccccc2)cc1 (stereo unspecified)	none (no result: Pf growth 48h)
Cc1nn(C)cc1[C@@H]1C[C@H]2CN(Cc3cccc(Cl)c3)C(=O)[C@]23CCCN13	Pf growth 48h inconclusive, Pf growth 96h inconclusive
COc1ccccc1NC(=O)c1ccc2ccccc2c1	CHX counter 54, Shiga toxin inh 68 (no result: MARV entry inh, Pf growth 48h, Pf growth 96h, LASV entry inh)
CC1Cc2ccccc2N1S(=O)(=O)c1cccc(C(=O)NC2CC2)c1 (stereo unspecified)	Pf growth 96h inconclusive (no result: Pf growth 48h)
CC1CC(C)CN(CCCNC(=O)Cn2ncc3c(=O)oc4ccccc4c32)C1 (stereo unspecified)	Pf growth 96h inconclusive (no result: Pf growth 48h, LASV entry inh)
Cc1cc2oc(=O)cc(CN3CCN(S(=O)(=O)/C=C/c4ccccc4)CC3)c2cc1C	Pf growth 48h 10µM, Pf growth 96h inconclusive
CCCCc1c(C)nc2ccc(Br)cc2c1SC(N)N	Pf growth 48h inconclusive (no result: MARV entry inh, LASV entry inh)
CCn1nnnc1NC(=O)c1cc(Cl)c(OC)c(Cl)c1	Pf growth 96h inconclusive
O=C(CCn1cccc1)N1CCc2ccccc21	LASV entry inh inconclusive, CHX counter 53
Cc1ccc(CN(Cc2ccco2)C(=O)COc2cc(C)c(Cl)c(C)c2)cc1	LASV entry inh inconclusive (no result: Pf growth 48h, Pf growth 96h, CHX counter, Shiga toxin inh)
O=C(Cn1nnc(-c2ccccc2)n1)Nc1cccc(S(=O)(=O)N2CCCC2)c1	Pf growth 96h inconclusive (no result: CHX counter, Shiga toxin inh)
Cc1ccc(-n2nc3c(n2)/C(=N/O)CC/C3=N\O)cc1	MARV entry inh inconclusive, LASV entry inh inconclusive, CHX counter 44, Shiga toxin inh 48
CCO[C@@H]1OC(C(=O)N2CCN(Cc3ccccc3)CC2)=C[C@H](c2ccccc2)[C@H]1CCCO	Pf growth 48h inconclusive, Pf growth 96h inconclusive (no result: MARV entry inh, LASV entry inh)
CCN1CCN(CCNC(=O)c2ccc3c(c2)N(Cc2ccc(F)cc2)C(=O)/C(=C/c2ccccc2)S3)CC1	MARV entry inh inconclusive, Pf growth 48h 6.57µM, LASV entry inh inconclusive
COc1ccc(C(C#N)N2N=C(c3ccccc3)CC2c2ccccc2)cc1OC (stereo unspecified)	MARV entry inh inconclusive, CHX counter 68, Shiga toxin inh 44
CCc1ccc(NS(=O)(=O)c2ccc3[nH]cc(C(=O)NCC4CCCO4)c(=O)c3c2)cc1 (stereo unspecified)	Pf growth 48h inconclusive, Pf growth 96h inconclusive, CHX counter 27
CCc1ccc(NC(=O)c2cnn3ccccc23)cc1	Pf growth 96h 1.2µM, CHX counter 43 (no result: MARV entry inh, Pf growth 48h, LASV entry inh)
COc1ccc(C2=NOC(C(=O)NCCN3CCOCC3)C2)cc1 (stereo unspecified)	Pf growth 48h inconclusive
O=C1C2C3C=CC(CC3)C2C(=O)N1/N=C/c1c[nH]c2ccccc12 (stereo unspecified)	MARV entry inh inconclusive, CHX counter 51.9, Shiga toxin inh 124.9
Cc1ccc(/C=C/C2=NN(Cc3ccc(Cl)c(Cl)c3)C(=O)CC2)cc1	none (no result: Pf growth 96h)
CC(C)COc1ccc(C2=NC(c3ccncc3)=Nc3ccc(F)cc3N2)cc1	none (no result: Pf growth 48h, Pf growth 96h, CHX counter, Shiga toxin inh)
Cc1ccc(NCCC(=O)c2ccccc2)cc1Cl	MARV entry inh inconclusive, CHX counter 15, Shiga toxin inh 43
O=C1CC(N2CCSCC2)C(=O)N1c1ccc(F)cc1 (stereo unspecified)	MARV entry inh inconclusive
Cc1c(Br)ccc(NC(=O)CCN2C(=O)C3C4CCC(C4)C3C2=O)c1C (stereo unspecified)	CHX counter 18.7, Shiga toxin inh 33.8
N#CC(C#N)=C1C=CC=CN1/C(=C\c1ccco1)C(=O)c1ccc(Br)cc1	MARV entry inh 6.31µM, Pf growth 48h inconclusive, Pf growth 96h inconclusive, LASV entry inh inconclusive
O=C(Nc1cccc(Cl)c1N1CCCCC1)c1ccc(N2CCOCC2)c([N+](=O)[O-])c1	Pf growth 96h 6.57µM
CC(=O)Nc1ccc(C(=O)CSc2nnnn2C2CCCC2)cc1	CHX counter 15
Cc1ccc(OCC(=O)Nc2ccccc2[N+](=O)[O-])c(Br)c1	MARV entry inh inconclusive, CHX counter 42.0, Shiga toxin inh 121.6
CC(=O)N1CCC(C(=O)OCc2ccccc2F)(c2ccccc2)CC1	MARV entry inh inconclusive
COc1ccc(C(=O)C2CCCN(Cc3ccc(C#CCCO)cc3)C2)cc1F (stereo unspecified)	MARV entry inh 1.1µM, Pf growth 48h inconclusive
